Assay outcomes (PubChem BioAssay)
NPSR antagonist: antagonists of human neuropeptide S receptor cAMP signaling; Q6W5P4; CHO-NPSR cells, cAMP TR-FRET, antagonist mode; Potency, µM (highest dose often 38.3 µM), usual class: inhibitors; 220,000 tested, 1% active; AID 1461; further: nearly all actives have a fitted effect of over 50% in size
Target sequence (Q6W5P4 whole entry, looked up): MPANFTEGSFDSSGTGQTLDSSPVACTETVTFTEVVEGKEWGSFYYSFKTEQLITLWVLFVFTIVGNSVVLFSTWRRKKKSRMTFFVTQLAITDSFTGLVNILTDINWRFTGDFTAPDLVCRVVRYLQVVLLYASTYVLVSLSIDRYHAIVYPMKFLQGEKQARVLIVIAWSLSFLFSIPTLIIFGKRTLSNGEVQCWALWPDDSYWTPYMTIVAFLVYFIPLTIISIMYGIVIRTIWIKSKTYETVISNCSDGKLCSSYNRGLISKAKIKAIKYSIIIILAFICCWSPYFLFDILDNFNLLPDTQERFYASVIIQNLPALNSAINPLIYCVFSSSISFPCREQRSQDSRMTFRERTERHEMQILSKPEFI
Tau fluor counter: counter-screen for tau fibril formation inhibitors; tau K18 P301L Alexa594 fluorescence, heparin fibrillization; Potency, µM (top dose mostly 57.7 µM); 280,000 tested, 0.93% active; further: nearly all actives have a fitted effect of over 55% in size
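Human tau K18 P301L (15 uM unlabeled, 0.24 uM Alexa 594-labeled) in 100 mM sodium acetate pH 7 with 20 uM heparin, 6 hr at 37 C. ThT 30 uM added, 1 hr ambient; Alexa 594 FP and total fluorescence read at 555/632 nm.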
PNC assembly inh: blocks assembly of the perinucleolar compartment; activity change (PNC), negative = inhibition, % at 10 µM; PC3M PTB-GFP, PNC prevalence imaging, 16 h; active compounds read low; 140,000 tested, 3.1% active; AID 2417;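 active means readout at or below -70, meaning at least 70% loss of cells showing the perinucleolar compartment, a nuclear body marking cancer cells; inconclusive means readout between -30 and a set limit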
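PC3M cells stably expressing PTB-GFP, 750–1000 cells/well, treated 16 h at 37 °C with compound (23 nl of library stock), in duplicate. After paraformaldehyde fixation and Hoechst stain, imaged at 20x; PNC prevalence scored by image analysis.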
Tau fibril ThT: tau fibrillization inhibition (ThT binding) | P10636 | recombinant tau K18 P301L, heparin-induced fibrillization, ThT fluorescence | Potency, µM (series often up to 57.4 µM), usual class: inhibitors | 270,000 tested, 2.1% active; further: nearly all actives have a fitted effect of over 55% in size
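Using a mix of unlabeled (15 uM) and Alexa 594-labeled (0.24 uM) tau K18 P301L, heparin-triggered fibrillization over 6 hr at 37 C was scored by ThT fluorescence.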
Tau fibril FP: blocks human tau fibril formation measured by polarization. Potency, µM (highest dose often 57.7 µM), actives largely listed as inhibitors. 280,000 tested, 0.39% active. K18 P301L tau heparin fibrillization, Alexa594 FP, 6 h. P10636; further: nearly all actives have a fitted effect of over 55% in size
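Recombinant K18 P301L […], labeled with Alexa 594 at 0.24 uM over 15 uM unlabeled; heparin inducer 20 uM final; 37 C, 6 hr; FP endpoint.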
KDM4E inh: inhibitors of human JMJD2E histone demethylase | B2RXH2 | JMJD2E catalytic domain, FDH-coupled NADH fluorescence (FDH is formaldehyde dehydrogenase) | Potency, µM (titrated, usually from 57.1 µM), actives largely listed as inhibitors | 230,000 tested, 1.6% active; active means well fitted inhibition curve with a large enough effect, not every such curve was filed as active; inconclusive means small, poorly fitted or top-dose-only effect, or another doubt; inactive means no such curve, though single readings can be large or run the other way; further: nearly all actives have a fitted effect of over 50% in size
Target sequence (B2RXH2 1-337 limits assumed): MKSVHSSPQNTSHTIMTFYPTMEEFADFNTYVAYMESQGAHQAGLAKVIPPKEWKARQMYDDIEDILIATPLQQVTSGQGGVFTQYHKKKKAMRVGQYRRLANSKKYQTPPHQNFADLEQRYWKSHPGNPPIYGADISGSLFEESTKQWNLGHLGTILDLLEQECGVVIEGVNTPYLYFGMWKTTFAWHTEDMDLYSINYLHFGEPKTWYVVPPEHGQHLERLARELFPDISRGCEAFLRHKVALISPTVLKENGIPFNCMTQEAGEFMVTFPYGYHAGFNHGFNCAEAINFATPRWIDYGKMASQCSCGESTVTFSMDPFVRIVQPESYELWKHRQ
A number is an active result; i = inactive; ? = inconclusive; nt = no result given; [ ] = another dose, or the depositor's remark. The list is not random: actives were taken first. Their share in the collection is about 5.1%. Unless noted, the call rests on the fitted dose curve; in most records, active means well fitted curve in the direction sought with a large enough effect; inconclusive means small, poorly fitted or top-dose-only effect, or another doubt; inactive means no such curve, though single readings can be large; an effect the other way counts as inactive or inconclusive.

SMILES	NPSR antagonist	Tau fluor counter	PNC assembly inh	Tau fibril ThT	Tau fibril FP	KDM4E inh
CCCOC(=S)N/C(=N\S(=O)(=O)c1ccccc1)c1ccccc1	i	i	i	i	i	i
O=C(O)CSc1cc(C(=O)c2ccccc2O)cn2c(=O)c3c(-c4ccccc4)csc3nc12	i	i	nt	25µM	i	i
N#CC1=C(N)N(c2ccc(F)cc2)C2=C(C1c1ccc(O)cc1)S(=O)(=O)CC2 (stereo unspecified)	i	?	nt	16µM	?	20µM
COC(=O)NC(c1cccc(F)c1)[C@@]1(C(=O)OC)CCCC1=O (stereo partly specified)	nt	i[11.6 µM]	nt	i[11.5 µM]	i[11.6 µM]	nt
Cc1cccc(NC(=O)CN(C)S(=O)(=O)c2ccc3c(c2)c(=O)n(C)c(=O)n3C)c1C	nt	i	nt	i	i	nt
Cc1cccc(-c2noc(-c3ccc(NCc4cccnc4)c([N+](=O)[O-])c3)n2)c1	nt	i	nt	i	i	nt
CCCCN1C(=O)CN(C2CCCCCC2)C(=O)C1c1ccc(OC(C)C)c(OC)c1 (stereo unspecified)	nt	i	nt	i	i	nt
Cc1ccc(NC(=O)CCc2nc3cccnc3n2-c2ccccc2)cc1Cl	nt	i	nt	i	i	nt
Cc1cccc(NC(=S)NNC(=O)c2cccc([N+](=O)[O-])c2)c1	i	i	nt	?	i	i
O=C(CCc1ccccc1)Nc1ccc2c(c1)OCCO2	i	i	i	i	i	i
CCOC(=O)c1c(/N=C/c2cc(OC)cc([N+](=O)[O-])c2O)sc(C)c1C	i	?	i	8.9µM	?	i
O=C(O)CCCN1C(=O)/C(=C/c2ccncc2)SC1=S	i	i	nt	i	?	?
N#C/C(=C\C1=C(N2CCOCC2)C(=C/c2cccc([N+](=O)[O-])c2)/CC1)C(=O)Nc1ccccc1F	i	i	?	2.2µM	?	i
CC(C)COc1ccc(C(=O)N(Cc2ccc(N(C)C)cc2)Cc2ccco2)cc1	nt	i	nt	i	i	nt
CCOC(=O)C1=C(CC)Nc2ccccc2N=C1NC(=O)Nc1ccc(Cl)c(Cl)c1	?	?	i	?	13µM	i
O=[N+]([O-])c1cccc(S(=O)(=O)Nc2nc3ccccc3nc2Nc2cccc(S(=O)(=O)N3CCCCC3)c2)c1	6.31µM	?	?	15.8µM	i	i
Cc1ccc2c(Cl)cc(Cl)c(OCC(=O)NCc3ccco3)c2n1	i	i	i	?	?	25.1µM
O=C(NN1C(=O)C2C3C=CC(C3)C2C1=O)c1ccccc1 (stereo unspecified)	i	i	nt	i	i	i
O=C(N/N=C(\CC(=O)c1cccs1)C(F)(F)F)c1ccncc1	i	?	nt	14.1µM	i	?
Oc1ccc(/C=C/c2nc(-c3ccccc3O)n(-c3ccccc3)n2)c(O)c1	nt	5.6µM[quencher]	nt	?	?	nt
CSc1nnc(-c2ccco2)c(-c2ccco2)n1	?	?	i	13µM	?	?
CC1(C)CNc2cc(N)ccc2S1	i	14µM[quencher]	nt	16µM	?	?
O=C(CCC(=O)N/N=C/c1ccc(Br)s1)NCc1ccccc1	i	i	?	i	i	i
CCOc1ccc(C2Nc3ccc4ccccc4c3-c3c2c(=O)oc2ccccc32)cc1 (stereo unspecified)	10µM	?	i	i	?	?
CCOC(=O)c1c(C)sc(-c2c(-c3ccc4c(c3)OCCO4)[nH]c3c2c(=O)n(C)c(=O)n3C)c1O	nt	?	nt	i	?	nt
SMILES	NPSR antagonist	Tau fluor counter	PNC assembly inh	Tau fibril ThT	Tau fibril FP	KDM4E inh
COC(=O)/C(=C1/Oc2ccc(C(C)(C)C)cc2S1)C(F)(F)F	i	i	?	i	i	i
CC(=O)N1CCN(c2ccc(NCc3ccc(F)cc3)cc2)CC1	i	?	?	25.1µM	?	?
COc1ccc(NC(=S)NC(=O)/C=C/c2ccco2)cc1	i	i	nt	?	i	?
CCCc1nnc(SCc2cc(=O)c3c(C)cc(C)cc3[nH]2)n1C	nt	i	nt	i	i	nt
CCN(CC)CCNC(=O)Cn1ncc2c([nH]c3ccccc32)c1=O	nt	i	nt	i	i	nt
COc1ccc[nH]c1=O	i	i	?	i	i	i
Cc1cc(NC(=O)CN2CC(C)OC(C)C2)n(-c2nc3ccccc3s2)n1 (stereo unspecified)	?	i	-99	i	i	i
Cc1cc(O)c2c(c1O)C(=O)C(O)=C(O)C2=O	nt	?	nt	12.6µM	17.8µM	?
O=C(O)CC/C(=N\Nc1ccc([N+](=O)[O-])cc1)c1ccccc1	i	?	nt	7.9µM	i	i
Cc1ccc(S(=O)(=O)c2nc(Nc3nccs3)sc2Cl)cc1	i	16µM[quencher]	?	?	i	i
COc1ccc(-c2ccc(C3C(C#N)=C(N)Oc4n[nH]c(C)c43)o2)cc1 (stereo unspecified)	i	?	i	4.5µM	i	i
Cn1c(O)c(N=NC(=O)c2cc(-c3cccs3)nc3ccccc23)c2ccccc21	i	i	i	?	?	i
CCN(CCCNC(=O)c1nn(-c2ccc(C)cc2)c(=O)c2c1c1ccccc1n2C)c1ccccc1	nt	i	nt	i	i	nt
O=C(/C=C/c1ccccc1)c1cc(Br)ccc(=O)c1O	?	?	i	14.1µM	?	12.6µM
Cc1noc2ncnc(N3CCN(c4ccccc4F)CC3)c12	nt	i	nt	i	i	nt
CCCCCCCCNC(C)C(O)c1ccc(SC(C)C)cc1 (stereo unspecified)	?	i	-115	i	i	i
CCN(CC)C(=O)CSc1nc2c(sc(=S)n2-c2ccccc2)c(=O)n1Cc1ccco1	10µM	i	i	?	?	i
CCOC(=O)c1c(NC(=O)/C=C\C(=O)O)sc(C)c1-c1ccccc1	i	i	nt	i	i	i
O=C(O)c1ccc2cccnc2n1	i	i	nt	i	i	22µM
O=C(CSc1nc(=O)n(Cc2ccncc2)c2c1CCC2)Nc1ccccc1	nt	i	nt	i	i	nt
CC(=O)Nc1cccc(-c2csc(Nc3ncccn3)n2)c1	i	i	nt	?	i	i
O=c1oc2ccccc2c(O)c1C=NCc1ccccn1	i	i	i	i	i	i
O=C1SC(SCc2ccccc2)=N/C1=C\c1ccco1	i	i	i	?	i	i
CCn1cc(/C=C(\NC(=O)c2ccc(C)cc2)C(=O)NCCCn2ccnc2)c2ccccc21	nt	i	nt	i	i	nt
CC1=C(C)/C(=N\OS(=O)(=O)c2ccccc2)C=CC1=O	5µM	?	i	13µM	16µM	i
Cn1cnc(S(=O)(=O)N2CCCC(C(=O)NCc3ccccc3)C2)c1 (stereo unspecified)	nt	i	nt	i	i	nt
CCOc1ccc(CCNC(=O)c2nn(-c3ccc(OC)cc3)c(=O)c3c2c2ccccc2n3C)cc1OCC	nt	i	nt	i	i	nt
